A short description of assay [1]: binders of probe aFSTL3 on microarray, primary screen, stem cell growth factor project, biochemical, small-molecule microarray, fluorescence 635/667 (AID 1064).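 Note: measures binding of the biotinylated anti-FSTL3 antibody to printed compounds.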 Conditions: higher = more signal.
Assay [2] in a line: binders from COS7 lysate, DM2A8 probe, primary screen, torsin A project, cell lysate, small-molecule microarray, fluorescence 635/667 (AID 1065). As to conditions: higher = more signal, COS7 lysate expressing mutant human TOR1A.
A short description of assay [3]: binders of probe aFGF2 on microarray, primary screen, stem cell growth factor project, biochemical, small-molecule microarray, fluorescence 635/667 (AID 1067).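 Note: measures binding of biotinylated aFGF2 protein to printed compounds on slides; z-score merges feature fluorescence and signal-to-noise across triplicate slides.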 As to conditions: higher = more signal.
Assay [4] in a line: binders of probe aFGF10 on microarray, primary screen, stem cell growth factor project, biochemical, small-molecule microarray, fluorescence 635/667 (AID 1071).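 Note: score merges 667 nm spot intensity and signal to noise from triplicate slides.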 Conditions: higher = more signal.
For assay [5], the target named is Neurogenic locus notch homolog protein 2 (Homo sapiens) (UniProt Q04721). Briefly: Notch2 binders on small-molecule microarrays, primary screen, biochemical, small-molecule microarray, 635 nm fluorescence, stem cell growth factors (AID 1073). Conditions: Notch2 binding, higher = more signal.
Sequence of Neurogenic locus notch homolog protein 2 (Homo sapiens) (Q04721 whole entry, looked up, canonical isoform): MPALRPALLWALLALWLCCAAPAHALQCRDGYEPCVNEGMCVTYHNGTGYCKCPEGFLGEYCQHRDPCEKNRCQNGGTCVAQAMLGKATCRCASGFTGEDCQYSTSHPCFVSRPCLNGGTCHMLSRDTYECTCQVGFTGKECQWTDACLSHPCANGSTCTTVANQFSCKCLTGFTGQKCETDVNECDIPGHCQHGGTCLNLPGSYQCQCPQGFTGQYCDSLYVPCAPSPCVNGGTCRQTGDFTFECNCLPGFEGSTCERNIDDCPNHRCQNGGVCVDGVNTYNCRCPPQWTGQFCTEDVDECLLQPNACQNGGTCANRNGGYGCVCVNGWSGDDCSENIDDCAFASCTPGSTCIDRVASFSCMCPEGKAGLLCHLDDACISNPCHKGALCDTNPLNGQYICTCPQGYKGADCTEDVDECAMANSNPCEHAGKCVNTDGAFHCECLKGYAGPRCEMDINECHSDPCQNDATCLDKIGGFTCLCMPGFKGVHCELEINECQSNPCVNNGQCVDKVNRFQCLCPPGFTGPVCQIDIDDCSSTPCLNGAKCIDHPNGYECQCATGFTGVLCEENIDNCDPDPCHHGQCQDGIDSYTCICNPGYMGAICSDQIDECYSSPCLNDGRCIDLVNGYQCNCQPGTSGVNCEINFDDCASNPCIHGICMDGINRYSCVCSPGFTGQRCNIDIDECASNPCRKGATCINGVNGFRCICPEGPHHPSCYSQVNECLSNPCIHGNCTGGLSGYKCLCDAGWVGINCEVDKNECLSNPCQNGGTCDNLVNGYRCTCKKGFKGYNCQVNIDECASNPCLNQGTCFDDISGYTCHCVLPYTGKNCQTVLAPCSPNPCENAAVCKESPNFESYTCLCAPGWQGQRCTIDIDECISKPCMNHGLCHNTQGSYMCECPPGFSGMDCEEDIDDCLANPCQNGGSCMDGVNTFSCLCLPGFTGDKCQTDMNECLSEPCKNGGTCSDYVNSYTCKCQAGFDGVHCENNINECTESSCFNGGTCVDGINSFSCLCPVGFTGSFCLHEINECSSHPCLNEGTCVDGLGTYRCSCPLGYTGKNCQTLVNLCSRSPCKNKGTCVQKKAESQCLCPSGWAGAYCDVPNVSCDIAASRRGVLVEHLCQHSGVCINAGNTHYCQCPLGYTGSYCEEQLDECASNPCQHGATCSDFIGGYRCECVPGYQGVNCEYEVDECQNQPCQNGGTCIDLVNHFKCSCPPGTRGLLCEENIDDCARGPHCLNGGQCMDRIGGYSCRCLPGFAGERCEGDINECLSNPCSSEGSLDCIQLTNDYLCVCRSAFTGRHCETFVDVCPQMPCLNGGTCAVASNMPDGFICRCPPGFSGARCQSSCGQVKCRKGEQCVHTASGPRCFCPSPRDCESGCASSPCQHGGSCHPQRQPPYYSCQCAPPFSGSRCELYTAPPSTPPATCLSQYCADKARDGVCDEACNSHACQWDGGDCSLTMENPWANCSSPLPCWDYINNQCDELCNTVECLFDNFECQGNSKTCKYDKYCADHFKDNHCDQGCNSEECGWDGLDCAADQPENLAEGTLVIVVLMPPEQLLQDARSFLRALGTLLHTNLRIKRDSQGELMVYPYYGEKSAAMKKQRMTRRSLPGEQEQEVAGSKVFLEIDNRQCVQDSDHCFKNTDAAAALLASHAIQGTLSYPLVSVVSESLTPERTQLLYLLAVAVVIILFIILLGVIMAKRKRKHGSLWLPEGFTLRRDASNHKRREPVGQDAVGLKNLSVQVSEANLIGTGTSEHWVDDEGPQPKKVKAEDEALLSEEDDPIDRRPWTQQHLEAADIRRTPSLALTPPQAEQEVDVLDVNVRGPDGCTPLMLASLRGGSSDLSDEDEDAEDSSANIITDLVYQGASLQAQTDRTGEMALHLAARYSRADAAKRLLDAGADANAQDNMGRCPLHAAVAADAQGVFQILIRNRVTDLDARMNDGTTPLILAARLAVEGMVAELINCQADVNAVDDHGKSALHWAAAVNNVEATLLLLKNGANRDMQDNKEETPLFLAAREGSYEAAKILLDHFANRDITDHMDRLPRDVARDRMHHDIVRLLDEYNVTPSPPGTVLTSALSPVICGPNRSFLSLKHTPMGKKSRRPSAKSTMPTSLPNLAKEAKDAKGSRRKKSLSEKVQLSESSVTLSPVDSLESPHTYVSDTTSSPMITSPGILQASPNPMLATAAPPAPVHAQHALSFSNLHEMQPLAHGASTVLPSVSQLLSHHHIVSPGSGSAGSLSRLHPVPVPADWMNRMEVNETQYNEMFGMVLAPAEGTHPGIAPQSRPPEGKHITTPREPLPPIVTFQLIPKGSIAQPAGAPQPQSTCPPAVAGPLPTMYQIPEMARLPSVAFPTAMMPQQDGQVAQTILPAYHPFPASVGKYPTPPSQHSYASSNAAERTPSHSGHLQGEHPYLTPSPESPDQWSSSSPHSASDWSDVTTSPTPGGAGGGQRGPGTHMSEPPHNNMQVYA
For assay [6], the target named is Pro-neuregulin-1, membrane-bound isoform (Homo sapiens) (UniProt Q02297). The experiment in a line: NRG1 binders on small-molecule microarrays, primary screen, psychiatric disease protein project, biochemical, small-molecule microarray, fluorescence 635/667 (AID 1075).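 Note: score combines 667 nm spot fluorescence with signal to noise.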 Conditions: NRG1 binding, 635 nm fluorescence, higher = more signal.
Sequence of Pro-neuregulin-1, membrane-bound isoform (Homo sapiens) (Q02297 whole entry, looked up, the tested form may be a part, canonical isoform): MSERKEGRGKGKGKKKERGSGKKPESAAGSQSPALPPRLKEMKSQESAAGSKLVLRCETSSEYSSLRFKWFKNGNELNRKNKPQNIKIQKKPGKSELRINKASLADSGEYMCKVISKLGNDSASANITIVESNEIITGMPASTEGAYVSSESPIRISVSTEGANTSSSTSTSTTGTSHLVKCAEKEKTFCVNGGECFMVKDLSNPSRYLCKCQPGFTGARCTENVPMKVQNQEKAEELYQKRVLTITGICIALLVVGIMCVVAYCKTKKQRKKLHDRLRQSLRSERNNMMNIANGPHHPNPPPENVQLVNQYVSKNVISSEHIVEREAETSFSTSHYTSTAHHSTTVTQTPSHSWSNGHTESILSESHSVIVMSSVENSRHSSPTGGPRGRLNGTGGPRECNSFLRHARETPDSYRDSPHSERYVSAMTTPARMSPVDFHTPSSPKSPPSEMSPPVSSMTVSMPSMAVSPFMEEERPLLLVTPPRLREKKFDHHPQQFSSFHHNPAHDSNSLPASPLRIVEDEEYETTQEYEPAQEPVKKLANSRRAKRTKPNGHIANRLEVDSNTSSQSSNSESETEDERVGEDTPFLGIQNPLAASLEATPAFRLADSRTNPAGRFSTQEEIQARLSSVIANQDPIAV
In assay [7] the test system is Neuregulin-1 EGF-like domain. The experiment in a line: binders of neuregulin-1 EGF-like domain, primary screen, biochemical, small-molecule microarray, 635 nm fluorescence (AID 1081).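 Note: binding of the protein to compounds printed on small-molecule microarray slides.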 As to conditions: small-molecule microarray binding, higher = more signal.
The nature of assay [8]: FRG1 promoter luciferase signal modulators, primary screen, FRG1 inhibition for FSHD, cell-based, C2C12 myotubes, firefly/Renilla luciferase, luminescence (AID 1084). As to conditions: higher = more signal, called active from +8 up or from −8 down.
The nature of assay [9]: binders of probe aFST on microarray, primary screen, stem cell growth factor project, biochemical, small-molecule microarray, fluorescence 635/667 (AID 1086).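 Note: score merges 667 nm fluorescence with signal-to-noise of each printed compound spot.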 As to conditions: higher = more signal.
Assay [10] is described as follows: binders of probe aHhip on microarray, primary screen, stem cell growth factor project, biochemical, small-molecule microarray, fluorescence 635/667 (AID 1087).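 Note: score merges spot fluorescence at 667nm with spot signal to noise ratio.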 As to conditions: higher = more signal.

The source made the active and inactive calls.

Turning to `COc1cc2c(cc1O)C(c1ccc(CN3CCCC3)cc1)N(Cc1cccc(OC(F)(F)F)c1)CC2` (stereo not given), the composite z-score in assay [1] is 0.254; in assay [2] it was 0.956; in [3], -0.0568; in assay [4], 0.0247; in assay [5] it was 0.473; in [6], 1.56. Moreover, the figures for the composite z-score in [7], in assay [9] and in assay [10] were 1.27, 0.155 and -0.0317, respectively. Besides, the z-score in assay [8] was -0.232 (inactive).
Regarding `COC(=O)[C@@]1(Cc2ccc(F)cc2)[C@H]2c3cc(C(=O)N(C)C)n(CCn4cc([N+](=O)[O-])nc4C)c3C[C@H]2CN1C(=O)c1ccccc1`, the composite z-score in assay [1] is 0.729; in assay [2], -0.498; in assay [3], 0.22; in assay [4] it was 0.422; in assay [5], 1.43; in [6], 1.36. Also, the composite z-score was 1.19 in [7], 0.593 in assay [9] and -0.166 in assay [10]. Moreover, the z-score in assay [8] was 1.26 (inactive).
For the molecule `C#CCN([C@H](/C=C/C1CC1)[C@@H](O)Cc1ccccc1)[C@@H](Cc1ccccc1)C(=O)OC`, the composite z-score is 0.262 in [1]; -0.134 in assay [2]; -0.121 in assay [3]; -0.363 in [4]; -0.807 in assay [5]; -0.458 in [6]. Also, the composite z-score was -0.706 in assay [7], -0.0804 in assay [9] and -0.123 in [10]. Also, the z-score in [8] is -1.67 (inactive).
`COCCOC(=O)N1C(=O)[C@@]2(c3cc(C#CC4(O)CCCCCC4)ccc31)[C@H](c1ccccc1OCCO)N1[C@H](c3ccccc3)[C@H](c3ccccc3)OC(=O)[C@H]1[C@@H]2C(=O)N1CCCCCCC1`: the composite z-score came out at 2.94 in assay [1]; 1.24 in assay [2]; 0.324 in assay [3]; 0.256 in [4]; 0.869 in assay [5]; 1.45 in assay [6]. The composite z-score was 1.29 in [7], 2.73 in assay [9] and 1.83 in assay [10]. In addition, in assay [8], the z-score was -0.926 (inactive).
In the case of `COCCOC(=O)N1C(=O)[C@@]2(c3cc(C#Cc4ccc(OC)cc4)ccc31)[C@H](C(=O)N1CCCCCCC1)[C@H]1C(=O)O[C@H](c3ccccc3)[C@H](c3ccccc3)N1[C@@H]2c1ccccc1OCCO`, the composite z-score in assay [1] turned out to be 3.15; in assay [2], 0.486; in assay [3], 0.685; in assay [4], 0.265; in assay [5], 1.13; in assay [6] it was 1.29. Also, the composite z-score in [7] stood at 1.12; in [9] it was 3.04; in [10], 2.21. Moreover, in assay [8], the z-score is -0.575 (inactive).
Turning to `CCOC(=O)C1=CC[C@@H](c2ccccc2)N(S(=O)(=O)C[Si](C)(C)C)[C@H]1c1ccccc1`, the composite z-score was -0.267 in assay [1]; 0.505 in assay [2]; -0.0181 in assay [3]; 0.389 in assay [4]; 1.25 in assay [5]; 0.652 in [6]. The composite z-score in assay [7] is 0.924; in assay [9], 1.25; in [10] it was -0.123. Moreover, the z-score in assay [8] is -2.47 (inactive).
As for `C=CCC(OC(C)=O)[C@@H]1[C@@H](N(Cc2cccc3ccccc23)C(=O)c2cccc3ccccc23)c2cc(OCCCO)ccc2N1C(=O)Cc1ccc2ccccc2c1` (stereo not given in full), the composite z-score in assay [1] was -0.101; in assay [2], -0.391; in assay [3], -0.116; in assay [4], 0.19; in assay [5], -0.168; in [6] it was -0.371. The values for the composite z-score in [7], in [9] and in assay [10] were -0.648, -0.0942 and -0.166, respectively. The z-score in [8] is -1.89 (inactive).
In the case of `CN(C)CCCC[C@@H]1NC(=O)[C@H]2C[C@@H](C(=O)O)[C@@H](c3cccc(OCCO)c3)N2C1=O`, the composite z-score in assay [1] is 0.794; in [2] it was 1.13; in [3], -0.0238; in [4], 0.105; in [5] it was 0.146; in assay [6], 0.212. Besides, the results for the composite z-score in assay [7], in [9] and in [10] were 1.44, 0.547 and 0.0374, respectively. Besides, the z-score in assay [8] was 6.56 (inactive).
On to `C=C(C(=O)CC[C@@H](OC(C)=O)c1cccc(OCCO)c1)C(C)C`, for which the composite z-score in assay [1] is -0.0377; in assay [2], 0.108; in assay [3] it was -0.0996; in assay [4], 0.365; in assay [5], -0.768; in assay [6], 1.92. The composite z-score in assay [7] is 0.568; in assay [9], -0.337; in assay [10] it was -0.0672. Besides, the z-score in assay [8] was 0.44 (inactive).
On to `O=C1N(CCS(=O)(=O)c2ccccc2)c2ccccc2[C@@H]2OC(c3ccc(OCCCO)cc3)=N[C@]12CCS(=O)(=O)c1ccccc1`, for which the composite z-score worked out at 0.359 in [1]; 0.145 in assay [2]; 0.0069 in [3]; 0.291 in assay [4]; 1.44 in assay [5]; 0.195 in [6]. For the same molecule, the values for the composite z-score in assay [7], in assay [9] and in assay [10] were 1.28, 0.855 and 0.0053, respectively. In assay [8], the z-score is -3.3 (inactive).
Turning to `CN(C)CCCCNC(=O)[C@H]1C[C@H]2C(=O)N[C@@H](Cc3ccccc3)C(=O)N2[C@H]1c1cccc(OCCO)c1`, the composite z-score in [1] is 0.863; in [2], 0.46; in [3] it was -0.158; in assay [4] it was -0.436; in [5], -0.252; in assay [6], 0.136. Moreover, the results for the composite z-score in assay [7], in assay [9] and in assay [10] were 0.606, -0.549 and 0.0092, respectively. For the same molecule, in assay [8], the z-score was 3.32 (inactive).
As for `CC(C)(C)OC(=O)CC[C@]1(C(=O)N2CCOCC2)N=C(c2ccc(OCCCO)cc2)O[C@H]1c1ccccc1CN=[N+]=[N-]`, the composite z-score in assay [1] was 0.912; in assay [2], 1.03; in assay [3] it was -0.0296; in assay [4], 0.286; in [5] it was 0.684; in [6], 1.26. In addition, the composite z-score is 1.5 in [7], 0.474 in assay [9] and 0.113 in assay [10]. The z-score in assay [8] is 1.57 (inactive).
`CC(C)=CCN(C(=O)C#Cc1ccccc1)[C@H](CO)c1ccccc1`: the composite z-score in assay [1] was -0.591; in [2] it was 0.645; in [3] it was -0.0692; in [4], 0.118; in assay [5], 0.248; in assay [6], -0.141. Further, the composite z-score is 0.283 in [7], 0.223 in [9] and -0.0994 in [10]. In addition, the z-score in assay [8] was -5.11 (inactive).
For the molecule `COC(=O)Cn1c(C(=O)N(C)C)cc2c1C[C@H]1CN(C(=O)c3ccccc3)[C@@](Cc3ccc(OC)cc3)(C(=O)OC)[C@@H]21`, the composite z-score in assay [1] was 0.2; in assay [2], -0.195; in [3], 0.347; in assay [4] it was 1.25; in [5] it was 1.19; in [6], 2.13. Besides, the figures for the composite z-score in assay [7], in [9] and in assay [10] were 1.18, 0.513 and 0.0053, respectively. For the same molecule, the z-score in [8] was 0.296 (inactive).
Take `CN1C(=O)C2C(C1=O)C1C=C(c3ccc(CO)cc3)C2C(c2cccs2)N1C` (stereo not given): the composite z-score in [1] was 0.085; in assay [2], 0.429; in [3] it was -0.0578; in [4], 0.0934; in assay [5], -0.0125; in assay [6], 0.885. For the same molecule, the composite z-score was 1.04 in assay [7], -0.075 in [9] and -0.137 in assay [10]. Besides, the z-score in [8] was 1.63 (inactive).
On to `C=CC[C@@]1(C(=O)O)N=C(c2ccc(OCCCO)cc2)O[C@@H]1c1ccccc1CN=[N+]=[N-]`, for which the composite z-score in [1] is -0.232; in assay [2], 0.334; in [3] it was -0.0518; in assay [4], 0.744; in [5] it was 0.955; in [6] it was 1.79. The composite z-score is 1.08 in [7], 0.0959 in assay [9] and -0.007 in assay [10]. Also, the z-score in assay [8] was 4 (inactive).

The values above are taken from PubChem BioAssay.
